Data on 26 compounds can be found in ChEMBL document CHEMBL5308504, “Tm Shift (DSF) assay results for EUbOPEN Chemogenomics Library” (2023).

Common to all, as to details: Compound concentration 20.0 uM, Protein concentration 2.0 uM, Result type QC Liability
Assay [1] has as its target Tyrosine-protein kinase ABL1 (Homo sapiens) (UniProt P00519).
Assay [2] addresses Cyclin-dependent kinase 2 (Homo sapiens) (UniProt P24941).
The target in assay [3] is Casein kinase I isoform delta (Homo sapiens) (UniProt P48730).
For assay [4], the target named is Glycogen synthase kinase-3 beta (Homo sapiens) (UniProt P49841).
Assay [5] has as its target Mitogen-activated protein kinase 1 (Homo sapiens) (UniProt P28482).
The target in assay [6] is T1, Aurora kinase A (Homo sapiens) (UniProt O14965).
T1 sequence (whole entry): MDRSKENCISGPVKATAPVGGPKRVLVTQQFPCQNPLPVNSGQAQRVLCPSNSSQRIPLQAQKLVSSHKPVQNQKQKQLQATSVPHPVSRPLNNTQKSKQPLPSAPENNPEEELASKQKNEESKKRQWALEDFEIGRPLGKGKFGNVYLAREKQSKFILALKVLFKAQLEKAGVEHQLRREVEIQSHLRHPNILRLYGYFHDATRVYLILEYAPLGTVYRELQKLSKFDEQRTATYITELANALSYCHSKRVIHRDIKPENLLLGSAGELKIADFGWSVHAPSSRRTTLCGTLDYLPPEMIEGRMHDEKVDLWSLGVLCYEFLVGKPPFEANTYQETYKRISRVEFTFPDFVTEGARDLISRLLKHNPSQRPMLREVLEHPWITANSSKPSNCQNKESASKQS

Structures are written as SMILES.

Sequence of Casein kinase I isoform delta (Homo sapiens) (P48730 whole entry, looked up, canonical isoform): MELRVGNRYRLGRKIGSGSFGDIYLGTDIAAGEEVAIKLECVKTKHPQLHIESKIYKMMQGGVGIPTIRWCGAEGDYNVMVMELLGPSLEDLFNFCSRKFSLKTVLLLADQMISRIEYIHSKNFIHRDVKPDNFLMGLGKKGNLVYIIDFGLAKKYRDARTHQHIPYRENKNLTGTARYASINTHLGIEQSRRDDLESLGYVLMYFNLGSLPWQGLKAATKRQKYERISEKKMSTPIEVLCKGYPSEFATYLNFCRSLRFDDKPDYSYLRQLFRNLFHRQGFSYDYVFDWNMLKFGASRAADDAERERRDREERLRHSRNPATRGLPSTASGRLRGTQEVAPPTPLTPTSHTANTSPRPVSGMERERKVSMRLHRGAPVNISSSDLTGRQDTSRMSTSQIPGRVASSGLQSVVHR
Sequence of Mitogen-activated protein kinase 1 (Homo sapiens) (P28482 whole entry): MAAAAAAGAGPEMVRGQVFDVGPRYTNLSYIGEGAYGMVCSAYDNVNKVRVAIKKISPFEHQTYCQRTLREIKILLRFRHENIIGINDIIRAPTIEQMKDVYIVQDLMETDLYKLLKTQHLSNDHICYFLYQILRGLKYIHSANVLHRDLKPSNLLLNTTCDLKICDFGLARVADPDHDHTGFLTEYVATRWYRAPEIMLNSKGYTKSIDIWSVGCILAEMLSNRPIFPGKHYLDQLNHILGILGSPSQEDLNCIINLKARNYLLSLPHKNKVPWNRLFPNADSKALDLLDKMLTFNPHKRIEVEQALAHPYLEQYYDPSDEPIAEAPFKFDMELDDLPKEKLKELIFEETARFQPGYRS
Sequence of Tyrosine-protein kinase ABL1 (Homo sapiens) (P00519 whole entry): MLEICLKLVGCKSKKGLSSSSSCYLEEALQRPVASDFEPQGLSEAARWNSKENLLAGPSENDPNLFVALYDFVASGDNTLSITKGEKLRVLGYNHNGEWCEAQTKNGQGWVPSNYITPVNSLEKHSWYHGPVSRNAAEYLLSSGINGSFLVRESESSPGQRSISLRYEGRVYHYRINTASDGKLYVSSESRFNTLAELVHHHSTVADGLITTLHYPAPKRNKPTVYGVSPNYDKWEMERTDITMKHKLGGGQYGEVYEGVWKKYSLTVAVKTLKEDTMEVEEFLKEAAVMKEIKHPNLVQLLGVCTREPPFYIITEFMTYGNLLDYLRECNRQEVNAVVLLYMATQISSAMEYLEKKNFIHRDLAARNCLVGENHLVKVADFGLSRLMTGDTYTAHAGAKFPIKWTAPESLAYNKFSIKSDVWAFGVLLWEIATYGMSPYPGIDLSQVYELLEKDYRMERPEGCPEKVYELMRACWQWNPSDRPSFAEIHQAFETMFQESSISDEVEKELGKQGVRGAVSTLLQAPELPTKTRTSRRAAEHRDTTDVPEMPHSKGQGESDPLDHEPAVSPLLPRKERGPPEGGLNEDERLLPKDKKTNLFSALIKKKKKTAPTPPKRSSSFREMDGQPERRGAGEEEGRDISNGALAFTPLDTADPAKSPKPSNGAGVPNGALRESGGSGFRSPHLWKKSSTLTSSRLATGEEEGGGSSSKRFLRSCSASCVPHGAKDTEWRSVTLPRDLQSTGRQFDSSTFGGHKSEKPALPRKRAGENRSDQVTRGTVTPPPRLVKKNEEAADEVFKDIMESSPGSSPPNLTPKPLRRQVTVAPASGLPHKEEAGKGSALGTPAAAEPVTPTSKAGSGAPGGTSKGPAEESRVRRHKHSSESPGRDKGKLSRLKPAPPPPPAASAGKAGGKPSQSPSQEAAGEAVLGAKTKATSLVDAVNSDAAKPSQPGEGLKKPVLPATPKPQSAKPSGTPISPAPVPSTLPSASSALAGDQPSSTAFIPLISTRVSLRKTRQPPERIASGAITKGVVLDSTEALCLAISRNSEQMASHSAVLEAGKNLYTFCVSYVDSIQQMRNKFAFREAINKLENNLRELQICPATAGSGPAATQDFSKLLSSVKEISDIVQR
Sequence of Glycogen synthase kinase-3 beta (Homo sapiens) (P49841 whole entry, looked up): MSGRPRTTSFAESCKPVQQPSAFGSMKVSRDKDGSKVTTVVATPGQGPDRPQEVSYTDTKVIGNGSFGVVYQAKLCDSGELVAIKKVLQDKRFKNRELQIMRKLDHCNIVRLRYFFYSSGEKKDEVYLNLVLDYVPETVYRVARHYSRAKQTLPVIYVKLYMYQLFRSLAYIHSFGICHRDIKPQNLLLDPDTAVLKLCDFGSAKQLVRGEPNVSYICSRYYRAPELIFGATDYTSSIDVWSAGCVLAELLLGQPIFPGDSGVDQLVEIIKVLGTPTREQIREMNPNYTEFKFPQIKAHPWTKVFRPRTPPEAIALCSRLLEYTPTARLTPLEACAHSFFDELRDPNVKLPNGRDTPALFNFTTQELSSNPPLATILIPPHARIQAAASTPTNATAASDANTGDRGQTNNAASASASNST

One may read the ΔTm as the shift of the melting midpoint relative to a reference. For `CCN(CC)C/C=C/C(=O)Nc1cc2c(Nc3ccc(F)c(Cl)c3)ncnc2cc1OCC1CC1`, the ΔTm is 7.73 °C in assay [1]; -0.55 °C in assay [2]; 0.34 °C in assay [3]; -0.95 °C in assay [4]; -0.24 °C in assay [5]; 1.29 °C in assay [6].

`CN1C(=O)[C@@H](NC(=O)c2cc(Cc3ccccc3)on2)COc2ccccc21`: the ΔTm in assay [1] was -2.16 °C; in assay [2] it was -0.24 °C; in assay [3] it was -4.18 °C; in assay [4], -4.43 °C; in assay [5], -1.79 °C; in assay [6], -1.24 °C.

`N#CC[C@H](C1CCCC1)n1cc(-c2ncnc3[nH]ccc23)cn1`: the ΔTm came to 3.71 °C in assay [1]; 1.43 °C in assay [2]; 2.02 °C in assay [3]; 4.04 °C in assay [4]; 0.74 °C in assay [5]; 5.6 °C in assay [6].

`CC(C)Nc1ncnc2cc(OCc3cccc([S@@](C)(=N)=O)c3)c(Br)cc12`: the thermal shift (ΔTm) was 2.87 °C in assay [1]; 0.49 °C in assay [2]; 1.35 °C in assay [3]; -0.51 °C in assay [4]; -0.37 °C in assay [5]; 4.25 °C in assay [6].

As for `O=C(O)C[C@H]1CCn2c1c(Sc1ccc(Cl)cc1)c1ccc(F)cc12`, the ΔTm in assay [1] is -1 °C; in assay [2], -1.1 °C; in assay [3], -0.47 °C; in assay [4] it was 0 °C; in assay [5], -0.38 °C; in assay [6], -0.18 °C.

As to `O=C(O)c1cc2cc(Cc3cccnc3)ccc2o1`, the ΔTm in assay [1] was 0.65 °C; in assay [2], 0.63 °C; in assay [3], 0.07 °C; in assay [4], 0.46 °C; in assay [5], -0.29 °C; in assay [6] it was -0.17 °C.

Regarding `O=C(Nc1ccccc1C(=O)O)c1cc(S(=O)(=O)c2ccccc2)ccc1Cl`, the ΔTm in assay [1] was 0.07 °C; in assay [2], 1.6 °C; in assay [3], 0.6 °C; in assay [4], 0.85 °C; in assay [5] it was 0.86 °C; in assay [6], 1.09 °C.

In the case of `N[C@@H]1CCCC[C@H]1Oc1ccc2ncc(-c3cc4ccccc4o3)n2n1`, the ΔTm in assay [1] amounted to 0.63 °C; in assay [2], 1.2 °C; in assay [3] it was 1.01 °C; in assay [4], 4.43 °C; in assay [5], 0.17 °C; in assay [6] it was 1.07 °C.

On to `CCCCCCCC/C=C\CCCCCCCC(=O)NCCO`, for which the thermal shift (ΔTm) in assay [1] was -1.47 °C; in assay [2], -0.92 °C; in assay [3], -0.85 °C; in assay [4] it was -2.08 °C; in assay [5], -1.79 °C; in assay [6], -2.91 °C.

With `CC(C)C(=O)N[C@@H]1CCN(C(=O)Nc2nc3c(s2)-c2nc(-c4ccccc4Cl)ncc2CC3)C1`, the ΔTm was determined as 2.72 °C in assay [1]; 0.75 °C in assay [2]; 2.85 °C in assay [3]; 0.38 °C in assay [4]; 0.99 °C in assay [5]; 2.98 °C in assay [6].

Take `Cn1c(Nc2c(Cl)cccc2Cl)nc2ccc3nc[nH]c(=O)c3c21`: the ΔTm in assay [1] turned out to be 9.85 °C; in assay [2], 0.91 °C; in assay [3] it was 0.64 °C; in assay [4] it was 1.08 °C; in assay [5] it was 0.09 °C; in assay [6], 1.49 °C.

For `CN(C)C/C=C/C(=O)Nc1cccc(S(=O)(=O)N2CCC(NC(=O)c3n[nH]cc3NC(=O)c3c(Cl)cc(Cl)cc3Cl)CC2)c1`, the ΔTm in assay [1] was 3.66 °C; in assay [2] it was 11.4 °C; in assay [3] it was 2.28 °C; in assay [4], 10.9 °C; in assay [5] it was 1.34 °C; in assay [6], 2.6 °C.

As for `CCS(=O)(=O)c1cc2cc(C[C@](O)(CC(C)(C)c3ccc(F)cc3C(N)=O)C(F)(F)F)[nH]c2cn1`, the ΔTm was 0.15 °C in assay [1]; 0.5 °C in assay [2]; 0.37 °C in assay [3]; -0.73 °C in assay [4]; 0.36 °C in assay [5]; 0.03 °C in assay [6].

With `CCn1c(=O)c2c(C)c(C(=O)N3CCC(O)CC3)sc2n(CCC(F)(F)F)c1=O`, the ΔTm in assay [1] is 0.35 °C; in assay [2], 0.49 °C; in assay [3], 0.3 °C; in assay [4], -0.42 °C; in assay [5], 0.14 °C; in assay [6], 0.03 °C.

For `CC1(C)Oc2ncnc(N)c2N=C1c1ccc([C@H]2CC[C@H](CC(=O)O)CC2)cc1`, the ΔTm in assay [1] is 0.89 °C; in assay [2], 0.57 °C; in assay [3] it was -0.19 °C; in assay [4], 0.61 °C; in assay [5], 0.18 °C; in assay [6] it was 0.25 °C.

`COc1cc(-c2cncc(-c3cnn(C4CCNCC4)c3)c2)cc(OC)c1OC`: the ΔTm in assay [1] was 4.87 °C; in assay [2], 0.28 °C; in assay [3] it was 0.76 °C; in assay [4], -0.71 °C; in assay [5], 0.5 °C; in assay [6] it was -0.25 °C.

In the case of `Cc1cccc(-c2[nH]c(CNc3ccccc3F)nc2-c2ccc3ncnn3c2)n1`, the ΔTm in assay [1] was 3.23 °C; in assay [2], 0.92 °C; in assay [3] it was 1.1 °C; in assay [4], -0.02 °C; in assay [5] it was 0.92 °C; in assay [6] it was 0.8 °C.

For `COc1c(-c2cn(C3CCC(=O)NC3=O)nn2)csc1C(=O)N1CCCC1` (stereo unspecified), the ΔTm was 0.22 °C in assay [1]; 0.04 °C in assay [2]; 0 °C in assay [3]; -0.65 °C in assay [4]; 0.26 °C in assay [5]; -1.14 °C in assay [6].

Turning to `CC(C)N(C(=O)C1CCOCC1)c1cc(F)c(Oc2ncc(Cn3nccn3)cc2C(F)(F)F)cc1C(=O)O`, the ΔTm in assay [1] was -0.75 °C; in assay [2], 0.2 °C; in assay [3], 0.07 °C; in assay [4], -0.83 °C; in assay [5] it was -0.07 °C; in assay [6], -0.1 °C.

Consider `c1ccc2c(-c3coc4cc(-c5ccc(N6CCNCC6)cc5)cnc34)ccnc2c1`, for which the ΔTm is 3.66 °C in assay [1]; -0.03 °C in assay [2]; 1.09 °C in assay [3]; -0.47 °C in assay [4]; 0 °C in assay [5]; -0.46 °C in assay [6].

In the case of `CC1CNCCc2c1nc1ccnn1c2N1CC(C(=O)N2CCC(C)(C)C2)C1` (stereo unspecified), the ΔTm in assay [1] was 0.04 °C; in assay [2], 0.37 °C; in assay [3] it was 0.46 °C; in assay [4], -0.58 °C; in assay [5], 0.2 °C; in assay [6], -0.21 °C.

For `Cc1cc(-c2nc(-c3ccc(OC(F)(F)F)cc3)no2)nn1Cc1ccnc(N2CCN(C3CC3)CC2)c1`, the ΔTm in assay [1] is 0.32 °C; in assay [2], 0.39 °C; in assay [3], -1.88 °C; in assay [4], -5.07 °C; in assay [5], 0.34 °C; in assay [6], -3.42 °C.

Turning to `CC(C)NC(=O)[C@H]1CCC[C@H]1Nc1nc(Nc2ccc(CN(C)C)cc2)ncc1Br`, the ΔTm in assay [1] was determined as 6.63 °C; in assay [2], 1.87 °C; in assay [3], 0.87 °C; in assay [4] it was 0.23 °C; in assay [5], 1.81 °C; in assay [6] it was 14.5 °C.

In the case of `CN1CCc2cc(Nc3ncc(C(F)(F)F)c(NCc4cc[nH]n4)n3)ccc2C1`, the ΔTm in assay [1] came to 5.79 °C; in assay [2], 7.99 °C; in assay [3], 2.14 °C; in assay [4], 6.33 °C; in assay [5], 1.88 °C; in assay [6] it was 11.3 °C.

For `COc1ccccc1N1CCN(c2ncnc3c2cnn3-c2ccccc2)CC1`, the ΔTm in assay [1] is 0.32 °C; in assay [2], -0.17 °C; in assay [3], 0.84 °C; in assay [4], -0.28 °C; in assay [5], -0.07 °C; in assay [6], -0.16 °C.

Take `CS(=O)(=O)NC(=O)CCC/C=C\C[C@H]1C(=O)C[C@@H](O)[C@@H]1/C=C/[C@@H](O)COc1ccccc1`: the ΔTm was -0.33 °C in assay [1]; 0.46 °C in assay [2]; -0.2 °C in assay [3]; 0.54 °C in assay [4]; 0.01 °C in assay [5]; -0.19 °C in assay [6].
